# Assay results reported in PubChem BioAssay (NCI).
# Compounds without any hit were thinned out: in the full panel of roughly 83,000, 20% have a hit.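 In brief: 96-well plates, 48 h treatment, single concentration, percent growth endpoint.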 Unmarked numbers belong to inactive results. Active and inactive are the calls of the source. Rule for the calls: active = growth percent below 10; inactive = the rest.
# What was measured:
# Assay in all cases: NCI-60 one-dose screen, 48 h (100 = growth as untreated, 0 = no growth, -100 = all killed)
# NCI-H23 lung = conditions: 10 µM unless noted
# NCI-H226 lung = conditions: 10 µM unless noted
# NCI-H322M lung = conditions: 10 µM unless noted
# HOP-62 NSCLC = conditions: 10 µM unless noted
# NCI-H460 lung = conditions: 10 µM unless noted
# HOP-92 NSCLC = conditions: 10 µM unless noted
# NCI-H522 lung = conditions: 10 µM unless noted
# A549/ATCC NSCLC = conditions: 10 µM unless noted
# 786-0 renal = conditions: 10 µM unless noted
# COLO 205 colon = conditions: 10 µM unless noted
# DU-145 prostate = conditions: 10 µM unless noted
# K-562 leukemia = conditions: 10 µM unless noted
# MALME-3M melanoma = conditions: 10 µM unless noted
# MDA-MB-231 breast = conditions: 10 µM unless noted
# RXF 393 renal = conditions: 10 µM unless noted
# SF-268 CNS = conditions: 10 µM unless noted
# SF-295 CNS = conditions: 10 µM unless noted
# SF-539 CNS = conditions: 10 µM unless noted
# UACC-257 melanoma = conditions: 10 µM
# M14 melanoma = conditions: 10 µM unless noted
SMILES,growth (NCI-H23 lung),growth (NCI-H226 lung),growth (NCI-H322M lung) [%],growth (HOP-62 NSCLC) [%],growth (NCI-H460 lung),growth (HOP-92 NSCLC) [%],growth (NCI-H522 lung),growth (A549/ATCC NSCLC) [%],growth (786-0 renal) [%],growth (COLO 205 colon),growth (DU-145 prostate),growth (K-562 leukemia) [%],growth (MALME-3M melanoma),growth (MDA-MB-231 breast),growth (RXF 393 renal),growth (SF-268 CNS),growth (SF-295 CNS),growth (SF-539 CNS),growth (UACC-257 melanoma),growth (M14 melanoma)
COc1cc(Cn2c(-c3nonc3N)nc3ccccc32)ccc1C,25.1%,50.3%,58.8,30.5,11%,39.8,-20% (active),24.2,40.3,-9.7% (active),13.8%,10.4,80.7%,22.3%,-8.35% (active),40.3%,26%,-32.8% (active),65.2%,14%
Cc1ccc(C2=NN(c3ccc(S(=O)(=O)NC(=O)NCc4ccccc4)cc3)C(c3ccc(N(C)C)cc3)C2)c(C)c1 (stereo not given),49.4%,77.7%,56.3,74.9,31.3%,82.3,49.7%,22.1,68.5,62.1%,82.7%,49.6,87%,75.7%,53%,50.8%,52.7%,37.6%,60.3%,27.3%
NC(=O)NC(=O)/C=C/C(=O)OCCCl,111%,98.2%,105,114,104%,71.6,-42.5% (active),105,125,97.7%,112%,94.4,95.9%,115%,105%,110%,89.1%,105%,77.4%,113%
O=C(CNC1CCCCC1)Nc1ccc(-c2nc3ccccc3s2)cc1,76.2%,80.3%,91.7,85.2,91.3%,48.8,95.5%,88,70.6,95.4%,89.3%,49.5,105%,46.2%,68.5%,78.4%,85.9%,87.5%,105%,89.4%
COc1ccc(/C=C\c2cc(OC)c(OC)c(OC)c2)c(NS(=O)(=O)c2ccc(C(C)(C)C)cc2)c1O,23.5%,44.9%,64,81.9,8.21% (active),10.8,-7.56% (active),27.4,24.4,1.63% (active),-0.37% (active),13.2,108%,8.45% (active),22.6%,24.5%,16.9%,2.6% (active),65.7%,14.9%
COc1ccc(/C=C/c2cc(N3CCOCC3)c3cc(F)c(F)cc3n2)cc1OC,42.3%,34.8%,30,63.9,25.2%,49.7,7.5% (active),44.6,40.8,11.8%,48.3%,28.9,49.3%,45.9%,52.2%,31.4%,31.4%,28.9%,45.4%,31.6%
COc1ccc(S(=O)(=O)Nc2cc(/C=C\c3cc(OC)c(OC)c(OC)c3)cc(OC)c2OC)cc1OC,31.4%,66.6%,55.2,52.3,11.4%,43.3,37.4%,34,18,-47.4% (active),13.9%,15.8,84.1%,32.3%,-8.93% (active),38.4%,8.39% (active),-18.6% (active),72%,2.52% (active)
COc1ccc(C(=O)c2cc(OC)c(OC)c(OC)c2)cc1/C=C/C(=O)c1ccc2c(c1)OCO2,-3.44% (active),0.564% (active),52.9,69.8,14.6%,64,-43% (active),53.5,29.6,27.9%,33.8%,12.9,12.5%,11.2%,17.4%,8.85% (active),77.3%,-33.8% (active),51.3%,25.3%
COc1cccc(/C=C/c2c(C(=O)O)cccc2[N+](=O)[O-])c1OC,104%,99.5%,107,95.5,104%,89.1,113%,103,99.1,100%,102%,90.4,94.8%,107%,108%,95.8%,91.6%,104%,101%,103%
CCNCc1ccncc1,105%,103%,104,104,102%,107,91%,99.4,97.7,106%,108%,94.5,101%,114%,112%,106%,102%,103%,96.3%,94.5%
CNC(=O)Cc1nc(-c2cccc(NS(=O)(=O)c3c(F)cccc3F)c2F)c(-c2ccnc(Nc3ccccc3)n2)s1,56%,74.3%,60.8,43.3,94%,17.3,54.8%,55.3,64,7.06% (active),79.5%,20.5,0.396% (active),-14.3% (active),-6.63% (active),54.9%,101%,68.9%,7.77% (active),2.35% (active)
O=C(COc1ccccc1)N1N=C(c2ccc(Cl)cc2)CC1c1c[nH]c2ccccc12 (stereo not given),76.1%,65.2%,86.4,66.6,47.9%,62.1,73.9%,58.4,71,86.9%,92%,71.2,74.1%,47.7%,103%,71.9%,92.1%,87.1%,89.1%,83.1%
O=C(O)c1ccc(-n2c(=O)c3ccccc3c3ccccc3c2=O)cc1,102%,99.8%,108,102,115%,110,94.9%,106,109,105%,113%,103,109%,106%,108%,99.5%,92.7%,97.1%,102%,117%
CCNC(=O)C1CCCN1C(=O)C(CCCN=C(N)N)NC(=O)C(CC(C)C)NC(=O)C(CC(C)C)NC(=O)C(Cc1ccc(O)cc1)NC(=O)C(CO)NC(=O)C(Cc1c[nH]c2ccccc12)NC(=O)C(Cc1cnc[nH]1)NC(=O)C1CCC(=O)N1 (stereo not given),87.8%,111%,119,96.8,107%,92,74.1%,81.6,104,94.9%,135%,73.5,122%,112%,28.4%,100%,122%,96.1%,83.8%,102%
